# High-throughput results from PubChem BioAssay.
# CHT inh = inhibitors of human choline transporter CHT; High affinity choline transporter 1 (Homo sapiens), Q9GZV3; CHT-expressing cells, membrane potential dye, choline response; hits give low values; B-score at 10 µM; 310,000 compounds, 0.86% hits; AID 488975, 2010;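 active = B-score over 3 SD under the library average, and starting fluorescence ratio not unusually high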;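 note: choline stimulus applied at its EC90 after an EC20 pre-addition; B-score computed on integrated fluorescence ratio after choline addition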
# Target sequence (Q9GZV3 whole entry, looked up): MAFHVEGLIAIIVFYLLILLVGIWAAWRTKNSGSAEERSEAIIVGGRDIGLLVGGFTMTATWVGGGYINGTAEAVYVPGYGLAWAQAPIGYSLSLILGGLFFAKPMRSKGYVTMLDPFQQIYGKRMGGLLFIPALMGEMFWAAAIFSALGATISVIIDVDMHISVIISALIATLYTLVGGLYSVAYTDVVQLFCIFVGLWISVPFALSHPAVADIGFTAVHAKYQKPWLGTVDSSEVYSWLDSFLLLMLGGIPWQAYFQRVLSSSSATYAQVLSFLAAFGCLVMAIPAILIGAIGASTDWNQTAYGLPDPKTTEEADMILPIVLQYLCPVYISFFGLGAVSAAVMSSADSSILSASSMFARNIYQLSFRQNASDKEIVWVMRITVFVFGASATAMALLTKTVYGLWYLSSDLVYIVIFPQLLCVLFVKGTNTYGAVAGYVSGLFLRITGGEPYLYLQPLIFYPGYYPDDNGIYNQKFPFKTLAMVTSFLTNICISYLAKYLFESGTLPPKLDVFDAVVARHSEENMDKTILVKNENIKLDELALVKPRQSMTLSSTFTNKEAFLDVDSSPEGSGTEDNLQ
# ANO1 activ = TMEM16A chloride channel activators or potentiators, primary screen, cell-based, HTS; HEK293 TMEM16A/YFP-H148Q/I152L, iodide quench fluorescence; hits give low values; 340,000 compounds, 0.3% hits; B-score at 10 µM; Anoctamin-1 (Mus musculus), Q8BHY3;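 active = fluorescence-ratio B-score plate-corrected deviation score at least 3 library SD below zero, with starting fluorescence score within 5 deviations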;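 note: channel opened by trigger with iodide after compound preincubation; score built on the fluorescence ratio of max minus min over baseline; more negative score means more quench and so TMEM16A activation or potentiation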
# CHT PAM = CHT positive allosteric modulators, primary screen, cell-based, membrane potential dye, choline EC20; AID 488977, 2010; 310,000 compounds, 0.49% hits; High affinity choline transporter 1 (Homo sapiens), Q9GZV3; B-score at 10 µM; CHT-expressing cells; hits give high values; LV-AA mutant CHT in HEK293 cells;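 active = initial fluorescence not abnormally high and integrated response B-score, plate-corrected, over 3 SD above library mean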
# ANO1 block = TMEM16A chloride channel inhibitors, primary screen, cell-based, HTS. Anoctamin-1 (Mus musculus), Q8BHY3. HEK293 TMEM16A/YFP iodide influx fluorescence, ionomycin. normalized B-score (activity score, 25-100; higher = stronger inhibition) at 10 µM. 310,000 compounds, 1.2% hits. AID 588511, 2011;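 active = ratio plate-corrected score three or more library SD toward inhibition, starting fluorescence score within five deviations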;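 note: score derived from kinetic fluorescence span divided by baseline fluorescence per well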
# CHT act confirm = CHT activators, confirmation, cell-based, membrane potential dye, duplicate; shares compounds with CHT PAM; CHT-expressing cells, membrane potential dye fluorescence (FDSS); % of choline EC20–EC90 response window; HEK293 expressing CHT LV-AA mutant; choline added at its EC20; activation, % at 10 µM; 2,500 compounds, 91% hits;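 active = primary screen active, with duplicate mean activation above negative control mean plus 3 SD, cut at about 11% in these data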
# HEK293 MP dye = membrane potential response in parental HEK293 cells, counter-screen for CHT activator project, cell-based, membrane potential dye; shares compounds with CHT PAM; membrane potential dye fluorescence (FDSS); measured after EC20 choline addition; ratio readout change at 10 µM, hits read low; 2,500 compounds, 62% hits;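 active = duplicate-averaged ratio beyond 3 SD from buffer wells, up or down, though filed actives are nearly all decreases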
# The depositor's hits bear a star; i = inactive; nt = not tested or not shown. An excerpt weighted towards active compounds, which were near 2.3% of everything screened.
SMILES,CHT inh,ANO1 activ,CHT PAM,ANO1 block,CHT act confirm,HEK293 MP dye
COc1cc(C2NC(=O)NC(C)=C2C(=O)OC2CCCC(C)C2)ccc1O (stereo unspecified),i,i,i,i,nt,nt
CC1(C)CC(N2CCN(c3ccccc3)CC2)=CC(=[N+]2CCCC2)C1,i,i,i,i,41*,i
CCCc1cc2c(cc1NC(=O)c1ccccc1Cl)OCO2,i,i,i,i,nt,nt
CC1Cc2cc(/C(O)=C3/C(=O)C(=O)N(CCN4CCOCC4)C3c3ccc([N+](=O)[O-])cc3)ccc2O1 (stereo unspecified),i,i,i,i,nt,nt
CCOc1ccccc1/C=N/NC(=O)c1nnn(-c2nonc2N)c1CN1CCC(C)CC1,i,i,i,i,nt,nt
COc1ccc(-c2csc3nc(C)nc(N4CCC(C)CC4)c23)cc1OC,i,i,i,i,47*,i
CN(C)c1cccc2c(/C=N/O)ccc(N(C)C)c12,i,i,i,i,50*,-41*
CCC1CCCCN1CC(O)Cn1c2ccccc2n2c(=O)cc(C)c(C#N)c12 (stereo unspecified),i,i,7.7*,i,39*,-28*
CC1Sc2ccc(S(=O)(=O)CCC(=O)NC3CCCCC3C)cc2NC1=O (stereo unspecified),i,i,i,i,nt,nt
CCN(CC(=O)Nc1ccc(NC(C)=O)cc1)C(=O)c1n[nH]c(=O)c2ccccc12,i,i,i,i,nt,nt
Nc1cc2nc3ccccc3oc-2cc1=O,i,i,6.8*,i,13*,-38*
CC[n+]1c(C)sc2c3ccsc3ccc21,i,i,10*,i,48*,-50*
CN(Cc1cccc(F)c1)C(=O)C(c1ccccc1)c1ccccc1,i,i,6.5*,i,6,i
CC[n+]1ccc(C)c2cc(SC(F)(F)F)ccc21,i,i,6.9*,i,33*,-52*
OC(CN1CCN(c2cccc(Cl)c2)CC1)c1ccccc1 (stereo unspecified),i,i,i,i,nt,nt
Cn1c(=O)c(=O)n(C)c2cc(S(=O)(=O)N3CCN(C4CCCCC4)CC3)ccc21,i,i,13*,i,106*,-50*
Cc1cc(NCCCN2CCOCC2)n2nc(C)c(-c3ccccc3)c2n1,i,i,9.7*,i,45*,-57*
CCOc1ccc(NC2=C(OC)C(=O)c3ccccc3C2=O)cc1,i,i,i,i,14*,-67*
O=C1CN(C(=O)c2c(F)cccc2F)C(c2ccccc2)c2cc(Br)ccc2N1 (stereo unspecified),i,i,i,i,14*,i
Cc1cccc(CN2CCC(CNC(=O)CSc3cc(=O)n(C)c4cc(Cl)ccc34)CC2)c1,i,i,6.4*,i,21*,i
Clc1ccc(CSc2nncn2-c2ccc3c(c2)OCCO3)cc1,i,i,13*,i,5,i
Cc1cccc(C)c1NC(=O)C1c2cccc[n+]2CC(=O)N1Cc1cccs1 (stereo unspecified),i,i,i,i,nt,nt
CCCNC(=O)c1cc(-c2ccc(OC)cc2)n(CCCOC)c1C,i,i,i,i,nt,nt
COc1ccc(C2C(C(=O)c3ccco3)=C(O)C(=O)N2c2nnc(C)s2)cc1OC (stereo unspecified),i,i,i,i,nt,nt
CNc1nc(N)c(C(=O)Nc2cc(C)on2)s1,i,i,i,i,nt,nt
SMILES,CHT inh,ANO1 activ,CHT PAM,ANO1 block,CHT act confirm,HEK293 MP dye
C[N+](C)(C)CCCCCCCCCC[N+](C)(C)C,i,i,7.8*,i,43*,-52*
CCCCN(C)C(=O)Cc1c(OC)ccc2cc(Br)ccc12,i,i,6.7*,i,9,i
COc1ccc(CN(Cc2ccc(C(=O)O)cc2)C(=S)Nc2ccccc2C)cc1OC,i,i,i,i,nt,nt
CC(C)COP(=O)(OCC(C)C)C(Nc1ccccc1)c1ccc(F)cc1 (stereo unspecified),i,i,i,i,15*,i
Cc1nc(C(=O)Nc2cc(F)cc(Cl)c2)sc1C1(C)CC(c2ccccc2)=NO1 (stereo unspecified),i,i,i,i,nt,nt
CCC(C)c1ccc(-n2c(=O)c3ccccc3n3c(=S)[nH]nc23)cc1 (stereo unspecified),i,i,i,i,nt,nt
CCOC(=O)N1CCN(C(=O)c2ccc(N(Cc3ccc(Cl)cc3)S(C)(=O)=O)cc2)CC1,i,i,8.8*,i,2,i
CN(NS(=O)(=O)c1ccccc1)c1nc2ccccc2nc1C(F)(F)F,i,i,i,i,nt,nt
CCCCCCCCCn1c2c(c(=N)c3c1CCC3)CCCC2,nt,i,nt,nt,nt,nt
COc1ccc(C(c2nnnn2Cc2cccs2)N2CCN(c3ccccc3F)CC2)cc1 (stereo unspecified),i,i,i,i,31*,i
O=C(CNC1=NCCC1)c1ccc2c(c1)OCCO2,i,i,i,i,36*,-28*
COc1cc(S(=O)(=O)N2CCOCC2)ccc1N,i,i,i,i,nt,nt
CCCOc1ccc(C(F)(F)F)cc1NC(=O)C1CC(=O)N(Cc2ccco2)C1 (stereo unspecified),nt,i,nt,nt,nt,nt
O=C(Cn1c(=O)n(CCCC(=O)NC2CCCC2)c(=O)c2ccccc21)NCCC1=CCCCC1,i,i,i,i,nt,nt
Cn1c(=O)c(=O)n(C)c2cc([N+](=O)[O-])c(N3CCOCC3)cc21,i,i,6.5*,i,66*,-61*
O=[N+]([O-])c1ccc(N2CCN(c3ccccc3F)CC2)c(S(=O)(=O)N2CCOCC2)c1,i,i,6.2*,i,34*,i
Cc1ccc(-c2nn3c(C)nnc3s2)cc1NC(=O)c1cccnc1,i,i,8.3*,i,59*,-54*
CC[C@H](C)[C@@H](C(=O)NCCCCCCCCCCC(=O)N1CCN(C(=O)OC(C)(C)C)CC1)n1cc(CCCCN=C(NC(=O)OC(C)(C)C)NC(=O)OC(C)(C)C)nn1,i,nt,i,i,nt,nt
CCC(CC)C(=O)Nc1ccc(C)cc1O,i,i,i,i,nt,nt
CC(=O)N1CC[n+]2c(-c3ccc(Cl)cc3)csc21,i,i,i,i,47*,-23*
